Only some compounds are listed: those with a hit (about 4.1% of all), similar ones and a draw of the others.
DAX1 inh-1 – DAX1 (NR0B1) inhibitors, primary screen, cell-based, HEK293, Gal4-DAX1, luciferase luminescence; hit rate 0.99% among 340,000; HEK293 Gal4-DAX1 luciferase reporter; Nuclear receptor subfamily 0 group B member 1 (Homo sapiens), P51843; inhibition, % at 6.75 µM;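 active = inhibition above the mean over all tested compounds plus 3 SD, cut at about 4.2% in these data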;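 also: inhibition shows as a rise in luminescence from relieved DAX1 repression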
Target sequence (P51843 207-470 limits assumed): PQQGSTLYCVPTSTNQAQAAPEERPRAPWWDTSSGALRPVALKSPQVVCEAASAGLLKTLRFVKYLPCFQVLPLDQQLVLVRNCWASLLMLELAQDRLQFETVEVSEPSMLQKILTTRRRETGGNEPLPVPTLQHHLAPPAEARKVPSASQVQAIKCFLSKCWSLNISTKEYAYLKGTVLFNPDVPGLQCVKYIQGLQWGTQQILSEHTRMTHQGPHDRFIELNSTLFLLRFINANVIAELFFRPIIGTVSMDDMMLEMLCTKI
DAX1 inh-2 – DAX1 (NR0B1) inhibitors on StAR promoter, primary screen, cell-based, luminescence, SF-1 (NR5A1), full-length DAX-1; HEK293T StAR-luciferase reporter, SF-1/DAX-1 repression relief; inhibition, % at 6.8 µM; AID 652010, 2013; hit rate 1.1% among 370,000;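 active = inhibition above the mean over all tested compounds plus 3 SD, cut at about 3.6% in these data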;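 also: higher inhibition means more luminescence from relief of DAX-1 repression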
ssDAF12 agonist – S. stercoralis DAF-12 nuclear receptor activators, primary screen, cell-based, luminescence, HEK293, GRIP1 co-expression, lit1-tk-luc; Nuclear hormone receptor DAF-12 (Strongyloides stercoralis); HEK293 ssDAF-12/GRIP1 lit1-tk-luc reporter; % of 3 µM dafachronic acid response; activation, % at 6.8 µM; hit rate 1% among 370,000; AID 652126, 2013;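 active = activation above the mean over all tested compounds plus 3 SD, cut at about 0.9% in these data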
hgDAF12 agonist – H. glycines DAF-12 receptor agonists, primary screen, cell-based, luminescence, HEK293, GAL4 fusion, UAS-luciferase | Nuclear hormone receptor DAF-12 (Heterodera glycines), GAL4 fusion | HEK293 GAL4-hgDAF12 UAS-luciferase reporter, agonist luminescence; normalized to butyrate control | activation, % at 6.8 µM | hit rate 1.8% among 370,000 | AID 687014, 2013;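 active = activation above a cutoff set at the mean of all screened compounds plus 3 SD, cut at about 10% in these data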
hcDAF12 agonist – H. contortus DAF-12 nuclear receptor activators, primary screen, cell-based, luminescence, HEK293, lit1-tk-luc reporter. HEK293 hcDAF-12 lit1-tk-luc reporter; 0% DMSO, 100% Δ7-dafachronic acid. activation, % at 6.8 µM. hit rate 1.4% among 370,000. AID 652067, 2013;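 active = activation above the mean of all tested compounds plus 3 SD, cut at about 5.5% in these data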
DAX1 inh confirm – DAX1 (NR0B1) inhibitors relieving SF-1 repression, confirmation, cell-based, luminescence, HEK293T, full-length DAX-1, SF-1 activated StAR promoter; shares compounds with DAX1 inh-2; HEK293T StAR-promoter luciferase reporter, SF-1/DAX-1 repression; inhibition, % at 6.8 µM; hit rate 87% among 2,400;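 active = inhibition above the average of every tested compound plus 3 SD, cut at about 3.8% in these data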
Target sequence (P51843 whole entry, looked up): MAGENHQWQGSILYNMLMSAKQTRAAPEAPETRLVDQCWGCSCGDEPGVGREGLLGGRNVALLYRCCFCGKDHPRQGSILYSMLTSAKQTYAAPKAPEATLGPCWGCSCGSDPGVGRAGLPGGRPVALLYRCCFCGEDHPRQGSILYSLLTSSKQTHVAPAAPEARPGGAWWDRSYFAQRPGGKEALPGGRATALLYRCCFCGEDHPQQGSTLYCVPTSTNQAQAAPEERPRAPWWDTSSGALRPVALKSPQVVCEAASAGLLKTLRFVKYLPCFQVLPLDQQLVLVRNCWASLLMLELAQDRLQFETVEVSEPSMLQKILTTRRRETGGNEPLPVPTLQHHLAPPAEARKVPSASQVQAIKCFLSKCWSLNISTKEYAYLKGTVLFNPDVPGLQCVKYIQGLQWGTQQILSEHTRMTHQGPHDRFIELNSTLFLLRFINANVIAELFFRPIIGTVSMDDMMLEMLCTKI
SF1 mutant ctr – StAR reporter signal changes without DAX1, counter-screen for DAX1 inhibitor project, cell-based, luminescence, AF-2 mutant SF-1, transactivation; hit rate 78% among 2,400; HEK293 StAR-luciferase, SF-1 AF2 mutant; shares compounds with DAX1 inh-2; AID 652136, 2013; inhibition, % at 6.8 µM;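 active = inhibition above the mean of all tested compounds plus 3 SD, cut at about 3% in these data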
Each line names hits and unclear results; the compound was inactive in the other large screens (follow-up assays come after a bar, where shown).

Cc1nnc(CN(C)C(=O)c2cc(COc3ccc(F)cc3Cl)on2)o1	DAX1 inh-2 5.2 | DAX1 inh confirm 8.1 | SF1 mutant ctr 4.2
C/C(=N\NC(=O)c1cc2c(s1)CCC(C)C2)c1ccc[nH]1 (configuration not stated)	DAX1 inh-2 6.2 | DAX1 inh confirm 7.3 | SF1 mutant ctr 4.4
C[C@H]1COc2cc(Br)ccc2S(=O)(=O)N1Cc1cn(Cc2ccccc2)nn1	none (no result: DAX1 inh-1)
COC[C@@H](O)[C@H]1OCc2cc(OC)ccc2[C@@H]1/C=C/c1ccccc1	none (no result: DAX1 inh-1)
Cc1cscc1-c1ccc(C(=O)Nc2c(C)cccc2C)o1	DAX1 inh-2 4.5 (no result: DAX1 inh-1) | DAX1 inh confirm inactive | SF1 mutant ctr inactive
COC(=O)[C@]12C[C@H](CC(=O)NCC34CC5CC(CC(C5)C3)C4)C(=O)N(Cc3ccc(Cl)cc3Cl)C1=C[C@H](C1CCCC1)O[C@@H]2C	none (no result: DAX1 inh-1)
COC(=O)C[C@H]1CC[C@H]2[C@H](COc3ccc(NS(=O)(=O)c4cccc(F)c4)cc3C(=O)N2C)O1	none (no result: DAX1 inh-1)
Cc1nc(C(F)(F)F)ccc1C(=O)Nc1ccc(C(F)(F)F)cn1	none
CC(=O)N1CCN(c2ccc(N3CCN(Cc4ccccc4)[C@H](C)C3)c(C)c2)[C@@H](C)C1	none (no result: DAX1 inh-1)
C=C1c2ccccc2NC(=O)N1c1ccc(OC)cc1	none
COc1ncnc2c1cnn2-c1ccccc1	none
Cc1ccc(NC(=S)NC(=O)C2CCCC2)cc1C	DAX1 inh-2 4.6, hgDAF12 agonist 10.5 | DAX1 inh confirm 5.3 | SF1 mutant ctr 4.8
O=C(NC1CCCCN(Cc2cccc(Cl)c2)C1=O)c1cccc2nsnc12 (configuration not stated)	none (no result: DAX1 inh-1)
C[C@@H]1CCCCO[C@H](CN(C)C(=O)Nc2ccc(C(F)(F)F)cc2)[C@@H](C)CN([C@H](C)CO)C(=O)c2cc(NC(=O)Nc3ccc4c(c3)OCO4)ccc2O1	none (no result: DAX1 inh-1)
COc1ccc(N/C=C/C(=O)c2ccc(OC)c(OC)c2)cc1	none
O=C(CSc1nnc(-c2ccccc2Cl)o1)Nc1ccccn1	DAX1 inh-2 6.1, hgDAF12 agonist 11 | DAX1 inh confirm 17 | SF1 mutant ctr 6.7
COc1ccc(CNC2CCC23CCC(c2ccccc2)CC3)cc1OC (configuration not stated)	none (no result: DAX1 inh-1, DAX1 inh-2)
O=C(c1ccco1)N1CCN(c2ccc(N3CCCCC3)nn2)CC1	DAX1 inh-2 7.8 | DAX1 inh confirm 7.3 | SF1 mutant ctr 6.4
Cc1ccc(S(=O)(=O)N2CCN(C(=O)Cn3cnc4c3c(=O)n(C)c(=O)n4C)CC2)cc1C	DAX1 inh-2 5.0 | DAX1 inh confirm inactive | SF1 mutant ctr inactive
COCC(=O)Nc1cc(C(=O)NCCc2ccccc2)ccc1Cl	DAX1 inh-2 5.7, hcDAF12 agonist 5.8 | DAX1 inh confirm 9.3 | SF1 mutant ctr 3.3
O=C1CCCN1CCCNc1ncnc2c1cnn2-c1ccc(Cl)cc1	none
COc1ccc(OC)c(-c2nnc3n2N=C(c2ccc(OC)c(OC4CCOC4)c2)CS3)c1 (configuration not stated)	DAX1 inh-2 4.9 | DAX1 inh confirm 19.4 | SF1 mutant ctr inactive
O=C(N[C@H](Cc1ccccc1)C(=O)O)[C@H]1O[C@@H](n2ccc(=O)[nH]c2=O)[C@H](O)[C@@H]1O	none (no result: DAX1 inh-1)
ON=Cc1ccnc2ccccc12	none
CC(=O)Nc1cnc(-c2ccc3c(c2)OCO3)cn1	DAX1 inh-2 4.8, hgDAF12 agonist 12 (no result: DAX1 inh-1) | DAX1 inh confirm 9.0 | SF1 mutant ctr 5.7
Cn1c(Nc2ccc(F)cc2)nc2ccccc21	none
Cc1ccc(C(=O)NCCC(=O)N2CCOCC2)cc1	DAX1 inh-2 10 | DAX1 inh confirm 6.3 | SF1 mutant ctr 3.3
CCC(=O)Nc1cccc(-c2cn3cccc(C)c3n2)c1	none (no result: DAX1 inh-1)
Cc1cccc(C(=O)Nc2ccn(C)n2)c1	DAX1 inh-2 4.9 | DAX1 inh confirm 5.8 | SF1 mutant ctr 3.0
Cc1nc(NC(=O)c2ccc(F)cc2)sc1C(=O)Nc1ccc2c(c1)CCC2	none
O=C(Nc1ccc2c(c1)OCCO2)c1ccccc1F	DAX1 inh-2 4.8, hgDAF12 agonist 11.1, hcDAF12 agonist 5.7 | DAX1 inh confirm 13.9 | SF1 mutant ctr 6.2
O=c1cc(-c2ccccc2)oc2cc(O)c(O)c(O)c12	DAX1 inh-2 5.5 | DAX1 inh confirm 9.6 | SF1 mutant ctr 5.1
O=C(Nc1ccc(F)cc1F)c1csc(-c2cccs2)n1	DAX1 inh-2 7.0, ssDAF12 agonist 2.1, hgDAF12 agonist 12.7 | DAX1 inh confirm 9.3 | SF1 mutant ctr 6.7
Cc1ccc(C)c(Cn2nnc(C(=O)Nc3ccc4c(c3)OCCO4)c2N)c1	DAX1 inh-2 4.6 | DAX1 inh confirm inactive | SF1 mutant ctr 3.6
O=C(NC1CC1)c1cc2cc3ccccc3nc2s1	DAX1 inh-2 4.9 | DAX1 inh confirm 7.6 | SF1 mutant ctr 4.6
Cc1ccsc1/C=N/Nc1nc(Cl)c(Cl)cc1Cl	none
CCCC1CCC2(CC1)CCC2OC(=S)Nc1ccccc1Br (configuration not stated)	none (no result: DAX1 inh-1, DAX1 inh-2)
C=CCNC(=O)CN(C(=O)Cc1cccc(OC(F)(F)F)c1)c1cccc(Br)c1	none (no result: DAX1 inh-1)
COCCN1Cc2cc(C(=O)OC)c3c(c2C1=O)c1cc(OC)ccc1n3S(C)(=O)=O	none (no result: DAX1 inh-1)
Nn1c(-c2ccccn2)nnc1-c1ccccn1	none
CCc1ccc2nc(N(CCN(C)C)C(=O)c3ccc4ncsc4c3)sc2c1	DAX1 inh-2 7.6 | DAX1 inh confirm 8.0 | SF1 mutant ctr 5.4
CC1CCN(C(=O)CNC(=O)c2ccc(Br)o2)CC1	DAX1 inh-2 4.9 | DAX1 inh confirm inactive | SF1 mutant ctr inactive
COC(=O)C1=C(C)N(Cc2cccc(C(F)(F)F)c2)C(=NCc2ccc(OC)cc2)NC1c1cccc(F)c1 (configuration not stated)	none (no result: DAX1 inh-1)
C(=N\Nc1ccccn1)/c1ccc(N2CCOCC2)cc1	DAX1 inh-2 5.0, hgDAF12 agonist 11 | DAX1 inh confirm 8.8 | SF1 mutant ctr 7.0
CC(C)[C@@H](C)/C=C/[C@@H](C)[C@H]1CC[C@@H]2[C@]1(C)CCC1[C@]23C=C[C@]2(C[C@@H](O)CC[C@]12C)N(c1cnccn1)O3 (some centres not stated)	DAX1 inh-2 4.6 (no result: DAX1 inh-1) | DAX1 inh confirm inactive | SF1 mutant ctr inactive
